Measured values: PubChem BioAssay AID1454 (National Center for Advancing Translational Sciences (NCATS), 2008)
In all, about 130,000 compounds went through this assay and about 550 (0.42%) were called active. Another 4% or so got no clear call; they are omitted. Calls come from the whole dose curve; as a rule, active = well fitted inhibition curve with a large enough effect; inconclusive = small, poorly fitted or top-dose-only effect, or effect the other way; inactive = flat fitted curve, though single readings scatter. This excerpt belongs to a sample that is enriched for actives.

Test: qHTS Assay for Inhibitors of the ERK Signaling Pathway using a Homogeneous Screening Assay; Stimulation with EGF; note: nearly all actives have a fitted effect of over 55% in size;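 for activity change, negative = inhibition: plate controls were stimulated vehicle wells for no effect and unstimulated vehicle basal for full effect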
Settings: HEK293-V1b, EGF-stimulated phospho-ERK AlphaScreen; series mostly up to 11.5 µM; activity change, negative = inhibition: at the top concentration
Description: NIH Chemical Genomics Center [NCGC]
NIH Molecular Libraries Screening Centers Network [MLSCN]
Assay Submitter (PI): Dr. Wei Zheng, NCGC/NIH
The Ras/extracellular-signal-regulated kinase (ERK) mitogen activated protein (MAP) kinase signaling pathway (ERK1/2 cascade) plays a key role in transmitting signals from the cell surface to the nucleus (Nishida and Gotoh 1993; Chang and Karin, 2001). The cascade is initiated by the small G-protein Ras, which recruits Raf from the cytosol, where activation occurs. Alternatively, this pathway can be activated by elevating intracellular cAMP, or by activation of a receptor tyrosine kinase as epidermal growth factor receptor.
Activation of the ERK pathway is essential in increased cell division and cell survival. Sustained and constitutive activation of the ERK pathway, however, has been linked to uncontrolled cell proliferation, increased cell survival, and tumor progression. Thus, the ERK has been as an attractive target for cancer chemotherapy in the past few years (Sebolt-Leopold and Herrera, 2004). Given its physiological and pathological importance, assessment of ERK phosphorylation has been broadly performed in both basic research and drug discovery. Most assays for the measurement of ERK phosphorylation use the antibody-based detection methods, such as western blot and ELISA. These assays require multiple reagent additions with cell wash steps and are not suitable for high throughout screening.
The current cell-based ERK phosphorylation assay was performed using AlphaScreen platform. AlphaScreen is a two bead-based proximity-dependent chemical energy transfer luminescent assay platform. The assay reagents (ERK SureFire(TM) kit) were supplied from TGR BioSciences (Australia). In the presence of specific antibodies, phosphorylated ERK will bring "donor" and "acceptor" beads to a proximity range (<200 nm), and subsequently lead a chemical luminescent reaction upon exciting donor beads with 680 nm laser. To exclude the assay-related false positives, we used a biotinylated rabbit IgG to perform counter-screen. The biotinylated antibody mimics the phosphorylated ERK1/2 for bringing streptavidin coated beads and protein-A coated beads to a proximity range for the AlphaScreen detection.
NCGC Assay Protocol Summary:
HEK293 cells stably expressing type-1 vasopressin receptor (V1b) were maintained in DMEM medium (Invitrogen, Carlsbad, CA) at 37C under a humidified atmosphere containing 5% CO2 and 95% air. The medium contained 10% FBS, 2 mM L-glutamine, non-essential amino acid, pyruvate and 50 U/ml penicillin and 50 ug/ml streptomycin (Invitrogen). The aliquots of frozen cells were stored at -135C and used for the compound screening. All compounds were screened as titrations from 0.6 nM to 46 uM final concentration. Epidermal growth factor (EGF) was used to stimulate the ERK phosphorylation pathway. The ERK phosphorylation in cells was determined using an AlphaScreen assay kit provided by […]. Data were normalized to the controls for basal activity (DMSO only) and 100% activation (25 nM EGF). AC50 values were determined from concentration-response data modeled with the standard Hill equation.
(1) Seed 4 ul/well of resuspended frozen HEK293 cells containing 2000 cells in white 1536-well plates for overnight with 1% FBS at 37C under a humidified atmosphere containing 5% CO2 and 95% air.
(2) Add 23 nL compounds in DMSO solution. The final titration was 0.6 nM to 46 uM.
(3) Incubate at 37C for 30 min.
(4) Dispense 0.5uL EGF (25 nM in final)
(5) Incubate at 37C for 5 min.
(6) Dispense 0.5uL of 1:2 diluted 5x lysis buffer.
(7) Incubate at 37C for 10 min.
(8) Dispense 1.5uL of mixture of activation buffer and reaction buffer with AlphaScreen beads (streptavidin donor beads and protein-A acceptor beads, 10 ng/well for each).
(9) Incubate at room temperature for 5 hr.
(10) Detect the assay plate in an EnVision plate reader (PerkinElmer) using the AlphaScreen detection mode.
[…]
Potency is the fitted concentration of half-maximal effect.

Activity change, negative = inhibition, inactive:
O=C(Nc1ccc2oc(-c3ccccc3F)nc2c1)c1ccco1 0.33%, O=C1CC2(CC(c3ccc(Cl)cc3)=NO2)C(=O)N1c1ccccc1 (configuration not stated) -1.21% [at 57.5 µM], COc1ccc2nc(Nc3nc(-c4cc5ccccc5oc4=O)cs3)sc2c1 2.77%, CCOCCCNC(=O)C(NC(=O)Cc1c[nH]c2ccccc12)c1ccc(OC)cc1 (configuration not stated) -5%, C=C(C)c1cccc(C(C)(C)NC(=O)NCCN(CC)CC)c1 -3.89%, Cc1noc(C)c1COC(=O)COc1ccc(-c2ccccc2)cc1 3.01% [at 57.5 µM], CC(C)(C)c1cc(P(=O)(c2ccccc2)c2ccccc2)ccc1O 8.91% [at 57.5 µM], CC(=O)Nc1ccc(-c2csc(NC=C3C(=O)OC(C)(C)OC3=O)n2)cc1 -2.25%, CCCC(=O)Nc1nnc(-c2ccccc2)o1 -5.39% [at 57.5 µM], COCCN(CCOC)C(=S)Nc1ccccc1Cl 24.8%, Cc1cc(C)c2c(NC(=O)C3CC3)nn(C)c2n1 0.186%, O=C(NC1(C(F)(F)F)NC(=O)N(C2CCCCC2)C1=O)c1ccco1 (configuration not stated) -9.23%, O=C(O)c1ccc(/C=N/Nc2nc(N3CCCCC3)nc(N3CCCCC3)n2)cc1 -5.89% [at 57.5 µM], CCN(CC)CCCNC(=O)Cn1cnc2sc(C)c(S(=O)(=O)N3CCN(c4ncccn4)CC3)c2c1=O -2.86%, CC1(C)CC(=O)C(CC(=O)N2CCC(Cc3ccccc3)CC2)C(=O)C1 1.38%, Cc1nn(CC(=O)N/N=C/c2ccc(F)cc2)c(C)c1[N+](=O)[O-] -5.16% [at 57.5 µM], CN(C)/C=C(/C(=O)c1ccc(F)cc1)S(=O)(=O)c1ccc(F)cc1 -14.3%, COC(=O)/C=C(\Oc1ccccc1)C1(O)CCCCC1 9.88% [at 57.5 µM], O=C(CN1CCN(c2ccc(Cl)cc2)CC1)NCc1cccs1 -13.5%, CC1CCc2c(nc3ncnn3c2Nc2ccc(OC(F)(F)F)cc2)C1 (configuration not stated) -15.3%, CC(C)C1Nc2c(C(=O)O)cccc2C(Nc2ccccc2C(=O)O)C1(C)C (configuration not stated) 1.59%, CN(CCc1cn[nH]c1)C(=O)CC1C(=O)NCCN1Cc1cccc(Oc2ccccc2)c1 (configuration not stated) -15.3%, COc1cccc(CNC(=O)CCC2CCCN(C(=O)c3ccoc3C)C2)c1 (configuration not stated) -3.88%, NS(=O)(=O)c1ccc(NC(=O)COC(=O)c2ccco2)cc1 10.8%, CCNC(=O)COc1cc(C)c(Br)c(C)c1 -13.4%, CN(Cc1cc2cc(F)ccc2[nH]1)Cc1nc(-c2cnccn2)no1 -6.42%, CCC(C)NC(=O)CN(C1CCCCC1)S(C)(=O)=O (configuration not stated) -0.213%, CC(=O)Nc1ccc(NC(=O)CSc2ncnc3c2cnn3Cc2ccccc2)cc1 10.3% [at 57.5 µM], C/C(=N/NC(=O)CC(=O)N/N=C(\C)c1ccc([N+](=O)[O-])cc1)c1ccc([N+](=O)[O-])cc1 10.6% [at 57.5 µM], O=C(O)/C=C/c1ccc2c(c1)OCCO2 -8.38% [at 57.5 µM], Oc1ccc2ccccc2c1C=Nc1ccccc1 10.2% [at 57.5 µM], NS(=O)(=O)c1cccc(NC(=O)CSc2nc3ccccc3n2-c2ccccc2)c1 -7.08%, O=C(CCNc1n[nH]c(=O)[nH]c1=O)N/N=C\c1ccc(Br)cc1 4.1% [at 57.5 µM], C/C(=N/NC(=O)c1ccn(C)n1)c1ccncc1 5.86% [at 57.5 µM], O=C(NCC(=O)N(CC1CCCO1)C(C(=O)NC1CCCCC1)c1ccccc1)c1ccco1 (configuration not stated) -4.65%, Cn1nnc(NC(=S)NC(=O)c2ccccc2)n1 -2.19% [at 57.5 µM], N#C/C(=C\N1CCOCC1)S(=O)(=O)c1ccc(Cl)cc1 -6.91% [at 57.5 µM], Cc1ccc(/C=N/NC(=S)Nc2cccc(S(=O)(=O)N(C)C)c2)o1 7.91% [at 57.5 µM], COc1cccc(N2CC(C(=O)Nc3c(C)cccc3C)CC2=O)c1 (configuration not stated) -8.02%, CCN(CC)CCNC(=O)c1ccc(NS(=O)(=O)c2ccc3c(c2)OCCO3)cc1 -2.24%, CN(C)S(=O)(=O)c1ccc(Cl)c(NC(=O)COC(=O)CC(NC(N)=O)c2ccc(Cl)cc2)c1 (configuration not stated) 9.73% [at 57.5 µM], O=C(O)c1n[nH]nc1-c1ccccc1 -3%, CC(C)N(Cc1nc(-c2ccc3c(c2)OCO3)no1)CC1CCC(=O)N1 (configuration not stated) 4.58%, N#C/C(=C/c1ccc(-c2ccccc2[N+](=O)[O-])o1)C(=O)NCCN1CCCCC1 -4.68% [at 57.5 µM], O=C(NCc1cccs1)c1cc(-c2ccccn2)nc2ccc(Br)cc12 8.18%, CC1=NN(c2ccccc2)C(=O)C1C(=O)c1ccc([N+](=O)[O-])cc1 (configuration not stated) 3.98%, Cn1c(SCC(=O)N2CCOCC2)nnc1-c1ccc2ncccc2c1 1.18% [at 57.5 µM], CC(=O)Nc1ccc(S(=O)(=O)Nc2nc(-c3ccc(C(C)(C)C)cc3)cs2)cc1 -2.35%, CC(C)(C)NC(=O)NCc1ccco1 4.86% [at 57.5 µM], O=C(/C=C/c1ccc2c(c1)OCO2)NCc1cn2cc(Cl)ccc2n1 -5.35%, O=C(CC(=O)N/N=C\c1ccc(F)cc1)NCCc1ccccc1 -8.99%, CCOC(=O)N1CCN(CC(=O)Nc2ccc(F)cc2)CC1 11.2%, CC(C)NC(=O)NC(=O)CSc1nnc(-c2ccccc2F)n1N 3.58%, O=S(=O)(c1cccc(-c2nnc3n2CCCCC3)c1)N1CCOCC1 4.68% [at 57.5 µM], COc1ccc(CN(C)C(=S)Nc2ccc(Cl)cc2Cl)cc1 -4.17%, CSc1ccccc1C(=O)NCc1ccccc1 -3.76%, Cc1ccc(OCC(=O)Nc2nnc(-c3ccco3)s2)cc1 3.26% [at 57.5 µM], COc1ccccc1Cn1c(CO)nc2ccccc21 -2.95% [at 57.5 µM], O=C(Cn1cnc2ccccc2c1=O)Nc1cccc(S(=O)(=O)N2CCCCC2)c1 14.9% [at 57.5 µM], O=[N+]([O-])c1ccc2c(c1)C(N1CCOCC1)/C(=C/C1(O)CCCCC1)O2 (configuration not stated) -3.12%, O=C(NN1C(=O)C2C(C1=O)C1C=CC2C12CC2)c1ccccc1Cl (configuration not stated) 9.91% [at 57.5 µM], CCOC(=O)c1c(C)[nH]c2c1-c1ccccc1C(=O)C2=O -6.6%, COc1ccc(-n2cnnc2SCC(=O)Nc2cccc([N+](=O)[O-])c2)cc1 4.62%, COC(=O)c1ccc(NC(=S)NN2CCOCC2)cc1 -0.482%, O=C(NCCc1ccccn1)c1cccnc1Oc1ccc(Cl)cc1 0.556% [at 57.5 µM], CCOc1ccc(C2NC(=S)NC3=C2CCc2ccccc23)cc1 (configuration not stated) 0.15% [at 57.5 µM], CSc1ccc(/C=N\NC(=O)CC(=O)NC(C)C)cc1 -17.2%

Potency, active:
CN(C)c1ccc(Nc2c3c4c(cccc4n(C)c2=O)C(=O)c2ccccc2-3)cc1 3.16 µM, Cc1cccc(N=Nc2c(C)[nH]n(-c3ccccc3)c2=O)c1 7.08 µM, Brc1ccc(Nc2c3c(nc4ncnn24)CCC3)cc1 25.1 µM, CN(C)c1cc2c(Nc3ccc4c(cnn4Cc4ccccc4)c3)ncnc2cn1 2.82 µM, Cc1nn(-c2ccccc2)c(Cl)c1/C=C/C(=O)c1ccc(O)cc1 15.8 µM
